Measured values published in ChEMBL document CHEMBL4808148, “HDAC6 screening dataset using tau-based substrate in an enzymatic assay yields selective inhibitors and activators” (2021).
In all, about 5,600 compounds went through this assay and about 390 (7%) showed an effect of 50% or more. Many of the other results were omitted from the sample, so strong results are more common in it than they were.

What was measured:
[1] = biological target: T1, Protein deacetylase HDAC6 (Homo sapiens) (UniProt Q9UBN7); details: at 10 µM
T1 sequence (whole entry): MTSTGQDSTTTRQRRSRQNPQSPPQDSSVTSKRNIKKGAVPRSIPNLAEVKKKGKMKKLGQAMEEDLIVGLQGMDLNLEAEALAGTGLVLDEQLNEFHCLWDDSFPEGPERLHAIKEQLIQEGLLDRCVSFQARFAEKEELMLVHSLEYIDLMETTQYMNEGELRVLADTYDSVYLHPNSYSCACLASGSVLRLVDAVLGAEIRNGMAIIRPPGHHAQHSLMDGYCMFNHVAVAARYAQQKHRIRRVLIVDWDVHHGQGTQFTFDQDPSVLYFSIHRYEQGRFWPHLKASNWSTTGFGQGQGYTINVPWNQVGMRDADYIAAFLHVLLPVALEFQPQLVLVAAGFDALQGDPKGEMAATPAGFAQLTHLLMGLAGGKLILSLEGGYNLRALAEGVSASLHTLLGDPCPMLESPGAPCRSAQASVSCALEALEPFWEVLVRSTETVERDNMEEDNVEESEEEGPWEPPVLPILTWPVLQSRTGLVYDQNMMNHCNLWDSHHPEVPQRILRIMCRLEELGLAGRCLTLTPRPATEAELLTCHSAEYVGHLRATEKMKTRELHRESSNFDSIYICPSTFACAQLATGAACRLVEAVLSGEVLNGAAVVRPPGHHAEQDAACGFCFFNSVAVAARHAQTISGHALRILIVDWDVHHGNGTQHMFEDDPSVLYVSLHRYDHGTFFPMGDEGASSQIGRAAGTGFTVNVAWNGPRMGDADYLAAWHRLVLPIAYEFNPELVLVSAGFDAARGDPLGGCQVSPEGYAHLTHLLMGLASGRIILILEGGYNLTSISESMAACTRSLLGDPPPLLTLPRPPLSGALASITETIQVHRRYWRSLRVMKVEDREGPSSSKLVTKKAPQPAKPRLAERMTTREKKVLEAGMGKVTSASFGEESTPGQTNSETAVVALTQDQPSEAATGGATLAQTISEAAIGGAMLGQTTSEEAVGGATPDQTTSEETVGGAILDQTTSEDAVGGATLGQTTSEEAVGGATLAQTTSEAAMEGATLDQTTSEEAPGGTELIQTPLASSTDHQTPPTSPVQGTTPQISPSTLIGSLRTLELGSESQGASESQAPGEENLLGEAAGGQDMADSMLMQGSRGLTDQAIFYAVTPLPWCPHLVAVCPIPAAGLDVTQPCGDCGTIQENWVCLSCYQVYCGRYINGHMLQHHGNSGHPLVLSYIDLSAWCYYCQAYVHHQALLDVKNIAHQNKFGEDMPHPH

[2] = biological target: Protein deacetylase HDAC6 (Homo sapiens) (UniProt Q9UBN7); details: at 10 µM; remark: listed apart in the source

**Q.** With `CC1(CN)Cc2ccccc2C1` as the compound, how does the inhibition [1] read?
**A.** 0.58%

**Q.** `O=C(Oc1cccc2cccnc12)c1ccccc1` was tested. Which inhibition [1] did it give?
**A.** 87.1%

**Q.** How did the inhibition [1] turn out when `O=C(Nc1ccc(S(=O)(=O)Nc2ccccc2Cl)c(Cl)c1)c1ccccn1` was run?
**A.** 50.8%

**Q.** Which inhibition [1] does the source give for `NS(=O)(=O)Oc1ccc2c3c(c(=O)oc2c1)CCCCC3` here?
**A.** 91.6%

**Q.** How did the inhibition [1] turn out when `COC1/C=C/OC2(C)Oc3c(C)c(O)c4c(O)c(c(/C=N/N=C/N5CCCCC5)c(O)c4c3C2=O)NC(=O)/C(C)=C\C=C\C(C)C(O)C(C)C(O)C(C)C(OC(C)=O)C1C` (stereo not drawn) was run?
**A.** 5.78%

**Q.** With `C[C@@]1(O)[C@H](O)[C@@H](CO)O[C@H]1n1cnc2c(NC3CCCC3)nc(Cl)nc21` as the compound, how does the inhibition [1] read?
**A.** -7.46%

**Q.** How did the inhibition [1] turn out when `O=C1C2CC=CCC2C(=O)N1SC(Cl)(Cl)Cl` (stereo not drawn) was run?
**A.** 59.5%

**Q.** `Cc1cc(Nc2ncnc3ccc(-c4ccc(CNCCS(C)(=O)=O)o4)cc23)ccc1Oc1ccn2ncnc2c1` was tested. Which inhibition [1] did it give?
**A.** 2.93%

**Q.** How did the inhibition [1] turn out when `CCC[C@@H]1CC(=O)N([C@@H](CC)C(N)=O)C1` was run?
**A.** 29.1%

**Q.** How did the inhibition [1] turn out when `CN(C)c1nc(N)c(C(=O)Nc2cccnc2)nc1Cl` was run?
**A.** 100%

**Q.** `C[S+](CC[C@H](N)C(=O)[O-])C[C@H]1O[C@@H](n2cnc3c(N)ncnc32)[C@H](O)[C@@H]1O` (stereo partly drawn) was tested. Which inhibition [1] did it give?
**A.** 5.35%

**Q.** `CN1CCC(c2c[nH]c3ccc(O)cc23)CC1` was tested. Which inhibition [1] did it give?
**A.** 5.85%

**Q.** `CNC(=O)Oc1ccccc1OC(C)C` was tested. Which inhibition [1] did it give?
**A.** 19.4%

**Q.** For `C[C@H](Cc1ccc2c(c1)OC(C(=O)O)(C(=O)O)O2)NC[C@H](O)c1cccc(Cl)c1`, which inhibition [1] is on record?
**A.** 16.3%

**Q.** How did the inhibition [1] turn out when `OC[C@H]1O[C@H](O[C@H]2O[C@H](CO)[C@@H](O)[C@H](O)[C@H]2O)[C@H](O)[C@@H](O)[C@@H]1O` was run?
**A.** -9.27%

**Q.** How did the inhibition [1] turn out when `COC(=O)/C=C/C(=O)OCCN1C(=O)CCC1=O` was run?
**A.** -0.93%

**Q.** With `Cn1cncc1[C@@](N)(c1ccc(Cl)cc1)c1ccc2c(c1)c(-c1cccc(Cl)c1)cc(=O)n2C` as the compound, how does the inhibition [1] read?
**A.** -5.64%

**Q.** How did the inhibition [1] turn out when `O=C(Nc1ccc(Br)cc1)c1cc(Br)cc(Br)c1O` was run?
**A.** 100%

**Q.** With `COC(=O)c1cc2c(C(F)(F)F)cc(-c3ccccc3)cc2n1O` as the compound, how does the inhibition [1] read?
**A.** 16.7%

**Q.** With `C[C@@H]1CC2C3CCC4=CC(=O)C=C[C@]4(C)[C@@]3(F)[C@@H](O)C[C@]2(C)[C@H]1C(=O)CO` (stereo partly drawn) as the compound, how does the inhibition [1] read?
**A.** 6.55%

**Q.** With `O=C1NC(=S)NC(=O)C1C(=O)Nc1ccccc1` as the compound, how does the inhibition [1] read?
**A.** 96.3%

**Q.** With `CN1[C@@H]2C[C@@H](O)C[C@H]1[C@@H]1O[C@@H]12` as the compound, how does the inhibition [1] read?
**A.** 91.4%

**Q.** For `O=C(CC1CC(c2ccc(F)cc2F)=NO1)N1CCOCC1` (racemic), which inhibition [1] is on record?
**A.** 99.4%

**Q.** Which inhibition [1] does the source give for `CC(O)C(CO)NC(=O)C1CSSCC(NC(=O)C(N)Cc2ccccc2)C(=O)NC(Cc2ccccc2)C(=O)NC(Cc2c[nH]c3ccccc23)C(=O)NC(CCCCN)C(=O)NC(C(C)O)C(=O)N1` (stereo not drawn) here?
**A.** 19.6%

**Q.** NYSTATIN, CHEMBL5465559 was tested. Which inhibition [2] did it give?
**A.** 30.5%

**Q.** Which inhibition [1] does the source give for `O=C1c2ccccc2CCC1CNCCc1ccc(O)cc1` (stereo not drawn) here?
**A.** 4.32%

**Q.** For `c1ccc(-c2cnn3cc(-c4ccc(OCCN5CCOCC5)cc4)cnc23)cc1`, which inhibition [1] is on record?
**A.** 92.3%

**Q.** Which inhibition [1] does the source give for `Oc1ncc(N(CCCl)CCCl)c(O)n1` here?
**A.** 2.6%

**Q.** `CCOC(=O)C(=O)Nc1cccc(OC)c1C(N)=O` was tested. Which inhibition [1] did it give?
**A.** 24.8%

**Q.** Which inhibition [1] does the source give for `Cc1cnc(Nc2ccc(F)cc2Cl)nc1-c1c[nH]c(C(=O)N[C@H](CO)c2cccc(Cl)c2)c1` here?
**A.** 54.4%

**Q.** For `CC1=C(O)C(=O)[C@@H]2O[C@@H]2C1=O`, which inhibition [1] is on record?
**A.** -8.14%

**Q.** `CC1(O)C(O)C(CO)OC1n1ccc(N)nc1=O` (stereo not drawn) was tested. Which inhibition [1] did it give?
**A.** 50.8%

**Q.** With `O=C(C(c1ccccc1)c1ccccc1)N1CCN(CC(O)COc2cccc3ncccc23)CC1` (stereo not drawn) as the compound, how does the inhibition [1] read?
**A.** 5.51%

**Q.** How did the inhibition [1] turn out when `CC1(C)CCC(C)(C)c2cc(C#Cc3ccc(C(=O)O)cc3)ccc21` was run?
**A.** -3.59%

**Q.** `O=C1C2CC3CC1CC(O)(C3)C2` was tested. Which inhibition [1] did it give?
**A.** 26.7%

**Q.** How did the inhibition [1] turn out when `CC(C)C(=O)OCC(=O)[C@@]12O[C@H](C3CCCCC3)O[C@@H]1C[C@H]1[C@@H]3CCC4=CC(=O)C=C[C@]4(C)[C@H]3[C@@H](O)C[C@@]12C` was run?
**A.** 7.25%

**Q.** For `CCC[C@H](N[C@@H](C)C(=O)N1[C@H](C(=O)O)C[C@@H]2CCCC[C@@H]21)C(=O)O`, which inhibition [1] is on record?
**A.** -9.35%

**Q.** For `CC(C)Oc1ccc(-c2nc(-c3cccc4c3CCC4NCCC(=O)O)no2)cc1C#N` (stereo not drawn), which inhibition [1] is on record?
**A.** 25.6%

**Q.** With `Cc1c(F)cc(C(=O)NC2CC2)cc1-c1c(F)cn2c(C(C)(C)C)nnc2c1F` as the compound, how does the inhibition [1] read?
**A.** -2%

**Q.** `CC(C)(C)c1ccc(C(=O)Nc2cn3cc(-n4ccnc4)ccc3n2)cc1` was tested. Which inhibition [1] did it give?
**A.** 101%

**Q.** For `O=C(O[C@@H]1Cc2c(O)cc(O)cc2O[C@@H]1c1cc(O)c(O)c(O)c1)c1cc(O)c(O)c(O)c1`, which inhibition [1] is on record?
**A.** 11.9%

**Q.** Which inhibition [1] does the source give for `CCOC(=O)[C@H](Cc1ccc([N+](=O)[O-])cc1)NC(=O)c1ccccc1` here?
**A.** 14.4%

**Q.** With `C[C@]12CCC(=O)C[C@@H]1CC[C@@H]1[C@@H]2CC[C@]2(C)[C@@H](O)CC[C@@H]12` as the compound, how does the inhibition [1] read?
**A.** 6.85%

**Q.** `O=C(Nc1ccc(C(F)(F)F)cn1)N1CCN(c2ncccc2C(F)(F)F)CC1` was tested. Which inhibition [1] did it give?
**A.** -6.44%

**Q.** Which inhibition [1] does the source give for `CC(C)(C)NCC(O)c1cc(Cl)c(N)c(C(F)(F)F)c1` (stereo not drawn) here?
**A.** 16.6%

**Q.** With `Nc1nc(=O)c2sc(=O)n([C@@H]3O[C@H](CO)[C@@H](O)[C@H]3O)c2[nH]1` as the compound, how does the inhibition [1] read?
**A.** 7.72%

**Q.** How did the inhibition [1] turn out when `NC(=S)N/N=C/c1ccncc1` was run?
**A.** 22.9%

**Q.** With `Cc1cc(C)nc(NS(=O)(=O)c2ccc(NC(=S)NC(=O)COc3ccc(Br)cc3Cl)cc2)n1` as the compound, how does the inhibition [1] read?
**A.** 19.5%

**Q.** `Cn1c(/C=C/C(=O)NO)ccc1/C=C/C(=O)c1cccc(F)c1` was tested. Which inhibition [1] did it give?
**A.** 98.6%

**Q.** `CC(C)C[C@H](NC(=O)[C@H](CCCCN)NC(=O)[C@H](CCCNC(=N)N)NC(=O)[C@H](C)NC(=O)[C@H](CO)NC(=O)[C@H](CCCCN)NC(=O)[C@H](CCCNC(=N)N)NC(=O)[C@H](C)NC(=O)CNC(=O)[C@@H](NC(=O)[C@H](Cc1ccccc1)NC(=O)CNC(=O)CNC(=O)[C@@H](N)Cc1ccccc1)[C@@H](C)O)C(=O)N[C@@H](C)C(=O)N[C@@H](CC(N)=O)C(=O)N[C@@H](CCC(N)=O)C(=O)O` was tested. Which inhibition [1] did it give?
**A.** 3.21%

**Q.** With `Cc1oc(=O)oc1COC(=O)C1=C([C@H]2CCCO2)S[C@@H]2[C@@H]([C@@H](C)O)C(=O)N12` as the compound, how does the inhibition [1] read?
**A.** 31.1%

**Q.** Which inhibition [1] does the source give for `N#[N+]/C=C(\[O-])CC[C@H](N)C(=O)O` here?
**A.** 28.2%

**Q.** How did the inhibition [1] turn out when `Cc1ccc(C)c(C(O)CNC(C)C)c1` (stereo not drawn) was run?
**A.** 7.8%

**Q.** Which inhibition [1] does the source give for `COc1ccc(-c2cnc3c(-c4cccc5ncccc45)cnn3c2)cc1` here?
**A.** -9.41%

**Q.** For `CC(C)c1cnn2c(NCc3ccccc3)cc(NCCCCCCN)nc12`, which inhibition [1] is on record?
**A.** 61.1%

**Q.** With `Nc1ncnc2c1c(-c1cnc3[nH]ccc3c1)nn2C1CCCC1` as the compound, how does the inhibition [1] read?
**A.** 27.2%

**Q.** With `CC(=O)Oc1c(C)cccc1C(=O)O` as the compound, how does the inhibition [1] read?
**A.** 17%

**Q.** Which inhibition [1] does the source give for `COc1cc([C@@H]2c3cc4c(cc3[C@@H](O[C@@H]3O[C@@H]5CO[C@@H](C)O[C@H]5[C@H](O)[C@H]3O)[C@H]3COC(=O)[C@H]23)OCO4)cc(OC)c1OP(=O)(O)O` here?
**A.** 5.48%

**Q.** Which inhibition [1] does the source give for `COc1cc(C(=O)c2c(C)oc3c(O)c(OC)ccc23)cc(OC)c1OC` here?
**A.** 31.9%

**Q.** `CC1(C)OC(=O)C(OCC2CC2)=C1c1ccc(S(C)(=O)=O)cc1` was tested. Which inhibition [1] did it give?
**A.** -6.89%

**Q.** With `Cc1cccc2c1CC[C@H](CN1CCC(c3c(Cl)cccc3Cl)CC1)C[C@@H]2O` as the compound, how does the inhibition [1] read?
**A.** -4.44%

**Q.** Which inhibition [1] does the source give for `C[C@H](Oc1cc(-c2cnn(C3CCNCC3)c2)cnc1N)c1c(Cl)ccc(F)c1Cl` here?
**A.** -7.32%

**Q.** Which inhibition [1] does the source give for `CC(C(=O)O)c1ccc(-c2ccccc2)c(F)c1` (racemic) here?
**A.** 13.4%

**Q.** Which inhibition [1] does the source give for `C[C@H](N)Cc1c[nH]cn1` here?
**A.** 7.87%

**Q.** `O=C(O)[C@@H](O)[C@@H](O)[C@H](O)[C@@H](O)C(=O)O` was tested. Which inhibition [1] did it give?
**A.** 1.05%

**Q.** With `O=C(O)C1CCC(c2cc3cccnc3c(-c3cccc(F)c3)n2)CC1` (stereo not drawn) as the compound, how does the inhibition [1] read?
**A.** -5.88%

**Q.** For MONOCTANOIN, CHEMBL6066833, which inhibition [2] is on record?
**A.** -5.59%

**Q.** `COc1cc(O)cc([C@@H]2CC(=O)c3c(O)cc(O[C@@H]4O[C@H](CO)[C@@H](O)[C@H](O)[C@H]4O[C@@H]4O[C@@H](C)[C@H](O)[C@@H](O)[C@H]4O)cc3O2)c1` was tested. Which inhibition [1] did it give?
**A.** 5.67%
